In the library only some 4.6% were active in any assay of this set; here they are far more common.
AHR act – human AHR activation; 320,000 compounds, 2.5% hits; AID 2796; AHR-responsive luciferase reporter cells, luminescence; P35869; activation, % at 5 µM; in the data active = activation above about 47%;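 also: 0% = vehicle wells and 100% = reference agonist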
Target sequence (P35869 whole entry, looked up): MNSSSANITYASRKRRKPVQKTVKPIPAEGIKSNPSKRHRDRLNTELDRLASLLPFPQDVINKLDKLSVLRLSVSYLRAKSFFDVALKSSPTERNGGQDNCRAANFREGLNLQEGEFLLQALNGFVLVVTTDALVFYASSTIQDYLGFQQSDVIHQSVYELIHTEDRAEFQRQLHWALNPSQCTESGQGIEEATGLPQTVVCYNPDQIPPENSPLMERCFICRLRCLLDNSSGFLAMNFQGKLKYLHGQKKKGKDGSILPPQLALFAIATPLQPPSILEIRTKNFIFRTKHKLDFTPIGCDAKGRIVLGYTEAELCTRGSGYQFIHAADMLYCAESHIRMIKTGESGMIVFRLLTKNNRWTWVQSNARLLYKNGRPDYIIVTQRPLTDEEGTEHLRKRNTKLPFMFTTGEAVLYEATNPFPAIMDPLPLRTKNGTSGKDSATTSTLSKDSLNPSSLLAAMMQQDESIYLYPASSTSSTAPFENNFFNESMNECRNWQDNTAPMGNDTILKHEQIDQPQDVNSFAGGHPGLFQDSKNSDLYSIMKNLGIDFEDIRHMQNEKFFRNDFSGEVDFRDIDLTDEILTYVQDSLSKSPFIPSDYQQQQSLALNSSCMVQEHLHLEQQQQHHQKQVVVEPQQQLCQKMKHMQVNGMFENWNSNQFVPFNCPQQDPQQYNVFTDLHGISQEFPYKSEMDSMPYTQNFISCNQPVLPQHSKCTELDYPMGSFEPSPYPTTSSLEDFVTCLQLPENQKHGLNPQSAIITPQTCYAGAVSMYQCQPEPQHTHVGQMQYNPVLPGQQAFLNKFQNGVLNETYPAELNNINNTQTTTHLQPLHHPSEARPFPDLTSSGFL
GAA850 FXN act – activators of GAA850 frataxin (FXN) promoter | HEK293 lucGAA850 FXN promoter luciferase reporter, 24 h; percent of 10 µM SAHA response | activation, % at 6 µM | 360,000 compounds, 0.56% hits | AID 540364;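 active = activation above the average of all compounds screened plus 3 SD, cutoff fixed separately per campaign, cut at about 7.5% in these data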;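 also: 0% = DMSO wells and 100% = 10 µM SAHA wells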
HSF-1 act – increases HSF-1 driven luciferase reporter signal | NIH3T3-HGL HSF-1 luciferase reporter, MG132, 8 h; 100% = twice DMSO control signal | activation, % at 9 µM | 300,000 compounds, 1.7% hits;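 active = mean replicate activation of at least 50% with a set share of replicates each reaching 50%; inconclusive = only one of those two conditions met; inactive = mean below 50% and too few replicates reaching it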;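 also: 0% = median of the neutral control wells and 100% = twice that signal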
HSF1 inh – HSF1 inhibition | activity change, negative = inhibition, % at 7.5 µM (by protocol) | NIH3T3-HGL HSE-luciferase, MG132-induced, luminescence 8 h; hits give low values | 300,000 compounds, 0.77% hits;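 active = more than half of replicate wells show activity change below -50%, luminescence cut by over half; inconclusive = some wells, but at most half, below -50%; inactive = no replicate well below -50%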;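 also: luciferase reports HSF-1 transcriptional activity via heat shock element; 0% = median of DMSO wells and -100% = zero luminescence signal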
Numbers without * were called inactive; ? = inconclusive; . = no result given.

SMILES	AHR act	GAA850 FXN act	HSF-1 act	HSF1 inh
Cc1cc2nnc(SCC(=O)NCC3CCCO3)n2c2ccccc12 (centres undefined)	0	-1	5	11
O=C(Nc1nccs1)c1ccc2c(=O)n3c(nc2c1)CCCCC3	76*	3	19	21
CCCCn1c(SCC(=O)Nc2ccc(C)c(S(=O)(=O)N3CCOCC3)c2)nnc1C(CC)N(C)C (centres undefined)	-3	-7	11	6
CCOC(=O)C1CCCN(C(=O)c2ccc(Cl)c(S(=O)(=O)N3CCCCC3)c2)C1 (centres undefined)	-2	4	79*	24
Cc1ccc(Nc2nc3ccccc3n3nnnc23)cc1	52*	4	-16	-13
COc1ccc(C(=O)OCC(=O)NC2CC2)cc1[N+](=O)[O-]	1	1	-5	3
Cc1cccc(C(=O)NC2CCN(C(=O)Nc3ccc(F)cc3)CC2)c1	3	-2	-63	-54*
S=c1[nH]c(-c2ccccc2)cn1/N=C/c1ccccc1Br	62*	2	64*	20
CSc1ncc(CN2CCc3c([nH]c4ccccc34)C2C(C)(C)C)cn1 (centres undefined)	13	2	0	-3
CC(C)c1nc2oc3ccccc3c(=O)c2c(=O)n1-c1ccccc1	103*	-5	3	10
Cc1ccc2c(c1)C1CCCC3C1N2CC(=O)N3Cc1ccccc1 (centres undefined)	17	.	-4	-4
Cc1ccc(-c2ccc(/C=C(\C#N)C(N)=S)n2C)cc1	79*	2	.	.
CCOC(=O)N1CCN(C(=O)c2cccn3c(=O)c4sccc4nc23)CC1	2	1	.	.
O=c1oc(Nc2cccc(Cl)c2)nc2ccccc12	7	4	67*	25
COc1ccc(C(=O)Nc2ccccc2C(=O)Nc2cc(C)ccn2)cc1	56*	4	37	14
O=C1C2C3C=CC(C3)C2C(=O)N1c1cccc2ccccc12 (centres undefined)	3	1	12	1
Cc1cc(-c2ccc(Br)cc2)n[nH]1	16	6	44	27
O=C(Nc1ccccc1)Nc1ccc(Oc2ncnc3cc(Cl)ccc23)nc1	-3	.	3	0
Cc1[nH]c2ccccc2c1N=Nc1cc(C(=O)O)cc(C(=O)O)c1	8	1	-2	-2
Cc1ccc(CNC(=O)C2CCC(=O)N(Cc3ccc(Cl)cc3)C2)cc1F (centres undefined)	.	0	56*	16
CN(C)/N=C/C=C1\CCC/C(=C\c2ccc(F)c(F)c2)C1=O	-4	-1	116*	69
O=C(Nc1cccc(Cl)c1)c1ccc(F)c(S(=O)(=O)NCc2cccs2)c1	8	-1	3	3
O=S(=O)(Nc1cccc(F)c1)c1ccc(S(=O)(=O)N2CCOCC2)cc1	.	-1	.	.
C=CCn1cc(/C=N/N2C(=O)C3C4C=CC(C4)C3C2=O)c2ccccc21 (centres undefined)	15	2	-6	-4
c1ccc(C2(CN3CCNC[C@@H]3CC3CCCCC3)CC2)cc1	0	0	.	.
SMILES	AHR act	GAA850 FXN act	HSF-1 act	HSF1 inh
CCCCc1c(O)c2ccccc2n(CCCC)c1=O	-1	-1	-52	-39
CN(C)C(=O)c1ccc(NC(=O)c2ccc(-c3ccc(Cl)cc3)o2)cc1	8	1	9	-3
Cc1csc(NC(=O)CSc2nnc(-c3ccc(S(=O)(=O)N4CCCC4)cc3)o2)n1	6	0	-11	-4
COc1ccc(NC(=S)N2CCN(CCN3C(=O)c4cccc5cccc(c45)C3=O)CC2)cc1	97*	1	-1	4
O=c1cc(-c2ccccc2)nc2cc(-c3ccc(F)cc3)[nH]n12	52*	-3	2	-7
O=C1C(=O)N(CCCc2ccccc2)c2ccccc21	23	0	-25	-14
COc1ccc(NC(=O)CSc2nc3ccccc3cc2Cc2ccccc2)cc1	2	0	15	7
NC(=O)c1c(NC(=O)Cc2ccccc2)sc2c1CCN(Cc1ccccc1)C2	-5	0	62*	35
Cc1nn2c(-c3ccccc3)ccnc2c1Br	74*	5	14	6
CCCn1c(C)cc(C(=O)COC(=O)c2ccc[nH]c2=O)c1C	3	-8	-74	-70*
O=C(CC1C(=O)N(Cc2ccccc2)C(=S)N1CCN1CCOCC1)Nc1ccc(F)cc1 (centres undefined)	0	-2	61*	20
O=C(NCc1cccc(Cl)c1)c1cccc(OC2CCN(C(=O)C3CC3)CC2)c1	-2	-2	9	2
O=C(N/N=C/c1ccc2c(c1)OCO2)c1ccc2c(c1)OCCO2	47	1	-60	-55*
O=C(O)c1cnn(-c2nc(-c3cccc(F)c3)cs2)c1C(F)(F)F	10	1	-12	-1
O=C(O)c1cnn(-c2nc(-c3cccc([N+](=O)[O-])c3)cs2)c1C(F)(F)F	13	-2	63*	18
O=S1(=O)N[C@H](c2ccccc2)C[C@H](c2ccc(C(F)(F)F)cc2)O1	3	0	-67	-56*
c1ccc(CN2CCC3(CC2)Nc2ccccc2CO3)cc1	-1	0	-10	-2
O=C(N/N=C1\CC(c2ccccc2)Oc2ccccc21)c1cccnc1 (centres undefined)	36	-1	13	12
COc1ccc(-n2cc(CNCCc3cscn3)c(-c3ccccc3Cl)n2)cc1	5	.	59*	28
COc1ccc(OCc2cc(C(=O)N3CCSCC3)no2)c(Cl)c1	2	3	33	12
O=C(c1cc2ccccc2oc1=O)N1CCN(S(=O)(=O)c2ccccc2)CC1	0	1	10	2
COc1ccc(C(=O)N/N=C/c2ccccn2)cc1OC	21	1	4	3
Cc1ccc2c(c1)sc(=NC(=O)C1CC1)n2C	54*	4	14	11
O=C(c1ccc(Cl)cc1Cl)C1(n2cncn2)Oc2ccccc2C1O (centres undefined)	66*	3	16	10
COC(=O)C(C)N(C(=O)c1ccc(C(=O)c2ccccc2)cc1)c1c(C)cccc1C (centres undefined)	0	-1	65*	23
SMILES	AHR act	GAA850 FXN act	HSF-1 act	HSF1 inh
N#Cc1nc(-c2ccco2)oc1N1CCN(c2ccccc2)CC1	-6	-3	2	4
CC(=O)c1sc(N/N=C\c2ccccc2O)nc1C	10	4	56*	26
NC(=O)C1CCN(C(=O)C2c3ccccc3C(=O)N3CCc4ccccc4C23)CC1 (centres undefined)	61*	1	6	-4
C(=N/n1c2ccccc2c2ccccc21)/c1ccco1	51*	0	-2	1
S=C(NCc1ccc2[nH]c3c(c2c1)CCCC3)Nc1ccccc1Cl	58*	0	0	6
CCCOc1ccc(NC(N)=O)cc1OCCC	26	2	-76	-68*
COc1ccc(NC(=O)CSc2ccc3nnc(-c4cccnc4)n3n2)cc1	3	1	8	-7
COC(C[C@H]1O[C@@H]1[C@@H](O)[C@H](C)OCc1ccccc1)OC	.	0	5	-5
COCCn1nnnc1CN(Cc1ccco1)Cc1cc2cc3c(cc2[nH]c1=O)OCO3	72*	2	1	1
Oc1[nH]c2ccccc2c1N=Nc1ccccc1Cl	.	4	-56	-56
